Measured values from the supplement of paper PMC10681739.

How the values were obtained:
ETS1 = target: T1, ETS1 (UniProt P14921); experiment: ETS1 binding intensity (PBM fluorescence), ETS1 alone (arbitrary fluorescence units); higher = stronger binding; settings: ETS1 concentration 1 nM; RUNX1 concentration 0 nM
T1 sequence: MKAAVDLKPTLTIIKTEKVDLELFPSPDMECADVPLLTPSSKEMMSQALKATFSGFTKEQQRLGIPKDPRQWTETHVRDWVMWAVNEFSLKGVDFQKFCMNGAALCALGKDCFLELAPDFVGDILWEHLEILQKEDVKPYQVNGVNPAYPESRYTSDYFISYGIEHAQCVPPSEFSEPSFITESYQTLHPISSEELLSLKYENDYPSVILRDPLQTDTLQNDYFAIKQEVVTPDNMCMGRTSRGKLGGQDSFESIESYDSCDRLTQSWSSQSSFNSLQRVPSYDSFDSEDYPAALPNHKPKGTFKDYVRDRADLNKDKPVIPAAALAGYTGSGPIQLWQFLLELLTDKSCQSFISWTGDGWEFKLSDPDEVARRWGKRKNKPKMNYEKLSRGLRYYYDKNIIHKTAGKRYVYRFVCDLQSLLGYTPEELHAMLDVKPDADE

RUNX1 [1] = target: RUNX1 (UniProt Q01196); experiment: RUNX1 binding intensity (PBM fluorescence), RUNX1 alone (arbitrary fluorescence units); higher = stronger binding; settings: RUNX1 concentration 2 nM; ETS1 concentration 0 nM
RUNX1, sequence (Q01196 whole entry): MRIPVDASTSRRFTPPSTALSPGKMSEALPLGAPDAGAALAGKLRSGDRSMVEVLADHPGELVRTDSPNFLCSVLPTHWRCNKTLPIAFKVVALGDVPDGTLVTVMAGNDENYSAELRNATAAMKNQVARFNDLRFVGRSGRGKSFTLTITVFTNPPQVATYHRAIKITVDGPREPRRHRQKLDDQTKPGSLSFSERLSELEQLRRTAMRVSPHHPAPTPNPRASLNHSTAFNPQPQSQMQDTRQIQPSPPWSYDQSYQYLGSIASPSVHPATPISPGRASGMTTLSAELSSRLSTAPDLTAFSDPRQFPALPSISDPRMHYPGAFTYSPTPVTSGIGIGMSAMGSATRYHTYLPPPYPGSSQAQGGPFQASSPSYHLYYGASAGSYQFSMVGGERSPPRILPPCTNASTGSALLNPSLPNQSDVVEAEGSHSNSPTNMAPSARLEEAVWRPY
Method: (§1)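 Cooperative gcPBM on 36-bp genomic probes with neighbouring ETS1 and RUNX1 sites. Recombinant human RUNX1 (2 nM) was incubated alone or with ETS1 (25 nM) and detected with anti-RUNX1 antibody plus Alexa488 secondary. Values are medians over 4 replicate spots; the RUNX1+ETS1 data were normalised to the RUNX1-only data. The probes sit in constant array flanks that are not printed.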

RUNX1 [2] = target: RUNX1 (UniProt Q01196); experiment: RUNX1 binding intensity (PBM fluorescence) in presence of ETS1, normalised to RUNX1-only experiment (arbitrary fluorescence units); higher = stronger binding; settings: RUNX1 concentration 2 nM; ETS1 concentration 25 nM
Method: as §1
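Wherever RUNX1 binding intensity (PBM fluorescence) in presence of ETS1, normalised to RUNX1-only experiment is given: Full-length recombinant human ETS1 or RUNX1 bound to double-stranded 36-bp genomic probes on microarrays, detected by protein-specific primary antibody and Alexa488 secondary, spot fluorescence as median of four replicate spots.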
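Wherever RUNX1 binding intensity (PBM fluorescence), RUNX1 alone is given: Full-length recombinant human RUNX1 bound to double-stranded 36-bp genomic probes on a high-density microarray, scored as Alexa488 fluorescence per spot via anti-RUNX1 antibody, median of four replicate spots.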

Row | Sequence | ETS1 binding intensity (ETS1) | RUNX1 binding intensity (RUNX1 [1]) | RUNX1 binding intensity (RUNX1 [2])
1 | ACCTTCGCCGGATGCTGTGGCTGAAACCACAGCATT | 2480 | 994 | 1980
2 | CCTGCGGATCACGGAAGTGGCTGCGGTCGGCGCCAT | 2160 | 1360 | 4890
3 | TGGAACAATGCTGCTTCCTGTGGGTGTCCCCCGGCC | 1140 | 698 | 1330
4 | CTAAGCAGAGGCCGGAAGCGGTGGTTTTTAGCGGCT | 10200 | 677 | 2090
5 | TGCTTAGCGGGAAGTGCTTACACCACAAAACAAGAC | 678 | 726 | 1750
6 | CAGAGCAGAGAGGAAGTGGTGGTGGCCACAGTCCCA | 1760 | 686 | 1220
7 | GACATCTTCCGGTTGCTACAGGTTACGGCGGTTGCT | 2700 | 778 | 1640
8 | GGGTCTCCAGGAAGCCACTCACCACAAACTTTGACA | 482 | 1080 | 1480
9 | GAATGGCGGATGTGGCTGGGGAGAGAAAGCCGCAGA | 914 | 836 | 2610
10 | GGGGGCGGAAGTTTCGGTGCATTGTGGGTTCTCCTG | 1260 | 920 | 1140
11 | TCCAGTGCCGCCGCCGGAAAACCGCAGCGGCGGCGG | 887 | 5970 | 10200
12 | ACCCCAGGTACCGGAAGACCACAATTCCCAGGAGTC | 2220 | 1020 | 1880
13 | GACACAAGCCTCACAGGATGTGGTCAAAGAAGGTTG | 3830 | 762 | 3910
14 | GATGAAAGAGGAAGTTCTCAAACCACCTTGCCAGTG | 1170 | 768 | 1110
15 | ATGTGCCCAAAGGATGTCACCGCAAAGATCATAGGA | 561 | 1250 | 1820
16 | GCTGATAGAACAGGATGTGGTAAAGAAGCAGGCCAA | 5330 | 824 | 7890
17 | GACACGTCTTTGGAAGGATGTGGTTGCCGTGGGTTT | 724 | 786 | 880
18 | CCATGCACAACAGGATGTGGTTAGACAGTCAAAATT | 6700 | 875 | 11900
19 | AGTTGGTTCCTTCCGGTGGGTTTGTGGGTTTGGGGT | 1420 | 870 | 2390
20 | ACTATTTTTAGACTTCCCCACCCCGCAGTTTCAAGG | 601 | 1270 | 1010
21 | TTACGACACTTCCGGCGACGCCCCGCAGCCTTCACC | 2890 | 834 | 1880
22 | AAAGCATTTCCTGCCTTGACTTAACCACAAGACAGG | 1880 | 1460 | 4320
23 | CACCCAGTTTGAACTTCCTGGCGGTTTTGTTTACAC | 673 | 972 | 1730

Row | Sequence | ETS1 binding intensity (ETS1) | RUNX1 binding intensity (RUNX1 [1]) | RUNX1 binding intensity (RUNX1 [2])
24 | GAGGGGGAGGTTTCCGGGGCCTGTGGTTACTACACT | 438 | 943 | 1910
25 | GTGCTAGGACACAGGAAGCGATACCACAAAGAACAT | 3200 | 818 | 1790
26 | GGCGGCTTCCGGGATCTGCCTGGCGGTTGCTTTGTC | 568 | 729 | 2140
27 | AGTTACAGTAAAGGATGTGGTGAAACAGATGTTTAT | 847 | 781 | 923
28 | TTCACTTCCACCACTTCCTGTGGGTTTTGTTCATCC | 3090 | 1530 | 5560
29 | ACCCTTCCTGGAGCATTGTCGCAGCAACCACAACAG | 457 | 918 | 1200
30 | CACTTCCTCCTCGGGGGCCTCAGAAAACCACAGGGC | 413 | 1110 | 2790
31 | AGACGGTAGGCCAGGAAACCGCAGGCCCCTGCCGGG | 925 | 6110 | 10600
32 | GGAGGTGGGGAGGAAGTTCTGAAACCACACACATTT | 749 | 891 | 1090
33 | CTGTGACACGTGCGGAAGCTGTGGTAAGTGCATCCA | 1130 | 840 | 984
34 | GCACGCCATCGAGGAAGTGGGTTTACTGTGTATTTC | 916 | 723 | 934
35 | ACAGGAAGTGTCTCTATAGAAACCAAACCACAGAAA | 1270 | 935 | 949
36 | GTTCCTTTGAAAGCAGGATGTGGTTTGCCCCAGCTT | 5390 | 881 | 3730
37 | ACCTTGCCTAGAGGAAGTGGTTTTTCGAATCTGAGT | 2070 | 739 | 1540
38 | TTCAACAGGATATTGCTTTGTTACCACAGGCCCTTT | 1590 | 946 | 1490
39 | AGGCTGTGTGAAGGATGTGGTCAGGCGGAGGCCAGG | 604 | 921 | 1600
40 | GTTCAGCAGGAAGTGGATGTGGATGTGTGGTTGCCA | 3230 | 826 | 1290
41 | TGTGAACTGACAGGATGTGGTACAAGGCTTACAAAG | 4830 | 730 | 1780
42 | TAGCCACTAACCGGAAACGTTAAACCACAGCTCCGT | 10100 | 1180 | 7440
43 | GAGATACACAGCGACATCCGCCCGCAAGAGCATGGT | 823 | 733 | 1280
44 | GCGGGCAGGATCTTCCTGTGGTTTGCCTTGCCCACT | 388 | 904 | 2190
45 | CCCTACTCAGGAGGATGTGGTTGGAGAACCCGCTGA | 815 | 755 | 1300
46 | TGCGAGGTTGCCAGGAAACCGCGAAGCCGAGGTCCC | 808 | 1120 | 1530
